Laboratory results reported in ChEMBL document CHEMBL3433997, “St. Jude Leishmania screening dataset” (2016).

Legend:
Assay type in all cases: functional
[1] = biological target: Solute carrier family 2, facilitated glucose transporter member 1 (Homo sapiens) (UniProt P11166); experiment: ST_JUDE_LEISH: Cytotoxicity at 2uM final concentration against transgenic Leishmania Mexicana promastigotes LmGLUT1 that are glucose transport deficient and complemented with the human glucose transporter GLUT1. Activity is measured by DNA content using SYBR green in vitro
Solute carrier family 2, facilitated glucose transporter member 1 (Homo sapiens), sequence (P11166 whole entry): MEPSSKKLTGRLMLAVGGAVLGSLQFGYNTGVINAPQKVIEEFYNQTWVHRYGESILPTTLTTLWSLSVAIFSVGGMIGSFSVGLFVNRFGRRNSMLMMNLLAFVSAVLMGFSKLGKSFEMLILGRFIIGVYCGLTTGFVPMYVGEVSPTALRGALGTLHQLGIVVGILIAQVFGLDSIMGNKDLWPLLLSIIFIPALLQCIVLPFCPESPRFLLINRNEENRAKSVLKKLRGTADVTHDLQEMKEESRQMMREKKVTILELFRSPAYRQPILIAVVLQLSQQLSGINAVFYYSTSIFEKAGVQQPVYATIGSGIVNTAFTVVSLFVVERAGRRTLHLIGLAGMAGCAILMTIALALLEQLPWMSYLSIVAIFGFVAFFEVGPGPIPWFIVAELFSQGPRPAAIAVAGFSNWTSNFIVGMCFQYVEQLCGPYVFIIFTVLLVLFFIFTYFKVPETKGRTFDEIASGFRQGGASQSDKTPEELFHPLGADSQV

[2] = biological target: Hexose transporter 1 (Plasmodium falciparum) (UniProt O97467); experiment: ST_JUDE_LEISH: Cytotoxicity at 2uM final concentration against transgenic Leishmania Mexicana promastigotes LmPfHT that are glucose transport deficient and complemented with the Plasmodium falciparum hexose transporter. Activity is measured by DNA content using SYBR green in vitro
[3] = biological target: Glucose transporter (Leishmania mexicana) (UniProt O61059); experiment: ST_JUDE_LEISH: Cytotoxicity at 2uM final concentration against transgenic Leishmania Mexicana promastigotes LmGT2 that are glucose transport deficient and complemented with the L. Mexicana glucose transporter 2. Activity is measured by DNA content using SYBR green in vitro

SMILES | inhibition [1] | inhibition [2] | inhibition [3]
CC(C)(C)c1ccc(S(=O)(=O)Nc2ccccc2Cn2nc(N3CCNCC3)ccc2=O)cc1 | 8.03% | 7.83% | 8.79%
Cc1cccc(C)c1CNc1nc(N2CCOCC2)cc2c(C)c(C)[nH]c12 | 3.7% | 3.43% | 4.38%
O=C(Nc1ccccc1)N1CCC(CN2CCOC(c3ccccc3)(c3ccccc3)C2)CC1 | 7.91% | 4.78% | 7.57%
COc1ccc2nccc([C@@H](O)CN3CCC(NCc4cc5sccc5nc4C(F)(F)F)CC3)c2c1 | 3.75% | 1.89% | -4.21%
O=C(O)C[C@H](NC(=O)[C@@H]1CCCN1C(=O)c1cccc(-c2ccc(Cl)c(Cl)c2)c1)C(=O)O | 1.31% | 0.14% | 1.61%
COc1cccc(-c2ccc(C(=O)NC3CCN(Cc4ccc(N(C)C)cc4)CC3)s2)c1 | 2.66% | 1.14% | -0.07%
COc1cc(C(=O)NCCCN2CCN(c3cc(Cl)ccc3OC)CC2)ccc1-c1nc2cc(Cl)c(Cl)cc2[nH]1 | 6.79% | 6.15% | 5.03%
N=C(Nc1nc(-c2ccccn2)cc2ccccc12)c1cccc(Cl)c1 | 50.7% | 48.7% | 18.1%
CC(C)(C)c1ccc(CNC(=O)/C=C/c2ccc(CNC3CCNCC3)cc2)cc1 | -1.23% | -1.07% | -1.84%
CCCOc1ccc(CCCON2C(N)=NC(N)=NC2(C)C)cc1 | 7.95% | 13% | 6.99%
CC(C)NCc1cccc(-c2ccc(-c3nc4ccccc4[nH]3)cc2)c1 | 3.1% | 2.97% | 0.41%
C#CCN(Cc1ccc2[nH]c(N)nc(=O)c2c1)c1ccc(C(=O)N[C@@H](CCC(=O)O)C(=O)O)cc1 | 4.21% | 3.35% | 3.66%
Cc1ccc(Oc2ccc(CNc3nc(Nc4cccc(F)c4)nc(Nc4cccc(F)c4)n3)cc2)cc1 | 8.54% | 8.04% | 4.75%
Cc1cccc(C(=O)N2CCN(Cc3cccc(NC(=O)c4ccco4)c3)CC2)c1 | -1.31% | 1.48% | 1.47%
O=C(N[C@H]1CCN(CCc2ccc(O[C@H]3CCNC3)cc2)C1)c1ccc(Cl)c(Cl)c1 | 14.2% | 10.1% | 14.5%
CN1CCC(C(=O)Nc2cccc(-c3ccc(-c4nc5cc(C(F)(F)F)ccc5[nH]4)cc3)c2)CC1 | 4.82% | 2.75% | 3.82%
O=C(Nc1ccc(F)c(C(F)(F)F)c1)NC1CCN(CCCCCNC(=O)C2CC2c2ccc(Cl)c(Cl)c2)CC1 (stereo unspecified) | 4.2% | 3.79% | 4.44%
O=C(/C=C/c1ccc(Cl)c(Cl)c1)NCCCCCN1CCC(NC(=S)Nc2cccc(Cl)c2)CC1 | 2.06% | 0.6% | -0.54%
S=C(NCCc1ccccc1)Nc1ccc2ncsc2c1 | -0.85% | 1.14% | -0.73%
COc1cc2nc(N3CCC(CNCc4ccc(-c5ccc(C(F)(F)F)cc5)cc4)CC3)nc(N)c2cc1OC | 106% | 107% | 110%
O=S(=O)(c1cccc2cccnc12)N1CCN(C2CCCCC2)CC1 | 8.16% | 8.51% | 7.83%
CC(C)n1nc(C(=O)N2CCN(c3ccccc3)CC2)c2ccccc2c1=O | 1.27% | -0.42% | -0.69%
C#C[C@H]1O[C@@H](n2cnc3c(Nc4cc(Br)cc(C(F)(F)F)c4)ncnc32)[C@H](O)[C@@H]1O | 3.1% | 2.11% | 2.53%
COc1ccc2nc(C)cc(Nc3ccc(Oc4ccc5ccccc5c4Cl)c(Cl)c3)c2c1 | 13.7% | 12.6% | 8.39%

SMILES | inhibition [1] | inhibition [2] | inhibition [3]
COc1cccc(OC)c1C(=O)N1CCC2(CC1)C(=O)N(CC(=O)NC1CCCCC1)CN2c1ccccc1 | 0.35% | 4.45% | 3.89%
CO/C(=C\C=C\c1cc2cc(Cl)c(Cl)cc2[nH]1)C(=O)NCCCN1CCN(c2cccc(CCCO)c2)CC1 | 6% | 5.32% | 5.89%
O=C(/C=C/c1ccc2ccccc2c1)NCC1(c2ccc(-c3ccccc3)cc2)CCOCC1 | 2.52% | 2.55% | 3.08%
CO/C(=C\C=C\c1cc2cc(Cl)c(Cl)cc2[nH]1)C(=O)NCCCN1CCCC[C@H]1C | 3.27% | 2.98% | 1.43%
Cc1ccc(-n2cc(CNCCc3nc(C)c[nH]3)c(-c3ccc(F)cc3)n2)cc1 | 4.34% | 3.49% | 2.6%
Cc1c(-c2ccccc2)ccc2[nH]cc(CC#N)c12 | 1.56% | 3.54% | 0.3%
CCOC(=O)c1cc(C(=O)OC)c2ccccn12 | 2.17% | 0.87% | 1.34%
Cc1nnc2c(NC(=O)/C=C/c3ccc(OC(F)(F)F)cc3)cc3cc(Cl)ccc3n12 | 0.28% | 0.28% | 0.55%
CCCCCCCc1ccc(-c2c(C)[nH]c(C)c(Cl)c2=O)cn1 | 0.84% | 1.55% | 0.07%
Cc1cc(N[C@@H](Cc2ccccc2)C(=O)NC2CCCC2)nc(NCCOc2ccccc2)n1 | 1.41% | -1.48% | 2.19%
Cc1cc(NCCC(=O)Nc2ccccc2)nc(NCc2ccccc2C)n1 | 11% | 10.5% | 7.37%
COc1ccc(Nc2nc(C)cc(NC3CCCC3)n2)cc1 | 29.2% | 26.2% | 17.7%
C=CCOc1ccccc1CNCC(O)c1cc(Br)cs1 (stereo unspecified) | 1.55% | 2.37% | 2.43%
CC(NC(=O)c1ccc(O)c(-c2ccc(Cl)c(Cl)c2)c1)C(=O)NCCN1CCOCC1 (stereo unspecified) | 1.85% | 2.13% | 3.62%
COc1cc(C)nc2ccc(NC(=O)Nc3ccccc3[N+](=O)[O-])cc12 | 2.28% | 0.56% | 1.8%
O=C(Nc1ccc(Oc2ccccc2)cc1)N1CCC(CCN2CCC(c3c[nH]c4ccccc34)CC2)CC1 | 4.42% | 2.98% | 5.21%
Cc1[nH]c(C)c(-c2ccc(OCc3cc(F)cc(F)c3)nc2)c(=O)c1Br | 3.26% | 5.62% | 0.58%
Cc1cc(-c2cnc(N)c(-c3ccc(N4CCN(C)CC4)cc3)c2)cc(C)c1O | 3.43% | 0.67% | 2.45%
CC(C)COc1ccc(Cl)cc1Cc1nc(-c2nc3ccc(CN4CCN(C)CC4)cc3[nH]2)co1 | 8.24% | 7.62% | 7.58%
COC(=O)c1cccc(CNCc2ccc(-c3cccc(-c4nc5ccccc5[nH]4)c3)cc2)c1 | -2.56% | -1.88% | 0%
O=S(=O)(NCCN1CCCC1)c1cccc(-c2ccc(CNC3Cc4ccccc4C3)cc2)c1 | 30.3% | 16.9% | 8.14%
O=C(Nc1cccc(F)c1)NC1CCN(CCCCCNC(=O)C2CC2c2ccc(Cl)c(Cl)c2)CC1 (stereo unspecified) | 0.44% | -0.11% | -1.31%
CC1CN(c2ccc3occ(C(=O)Nc4ccc(-c5ccncc5)c(Cl)c4)c3c2)CC(C)N1C (stereo unspecified) | 5.54% | 3.33% | 1.93%
CN(C)Cc1ccc(-c2ccc3c(Nc4ccc(Cl)cc4F)ccnc3c2)o1 | -1.45% | -1.56% | 5.24%

SMILES | inhibition [1] | inhibition [2] | inhibition [3]
CCN(CCS(C)(=O)=O)Cc1ccc(-c2ccc3ncnc(Nc4ccc(OCc5cccc(F)c5)c(Cl)c4)c3c2)o1 | 2.48% | 0.54% | -0.09%
COc1cccc(CN2CCCC(OC(c3ccc(F)cc3)c3ccc(F)cc3)C2)c1O (stereo unspecified) | 0.04% | 0.76% | -1.69%
COc1ccc2cc(C(C)NC3CCN(c4cccc(NC(=O)c5ccncc5)c4)CC3)ccc2c1 (stereo unspecified) | 0.03% | -0.06% | -1.47%
Cc1[nH]c(C)c(-c2ccc(-c3ccc4c(c3)OCO4)nc2)c(=O)c1Br | 0.29% | 1.09% | 0.07%
CC1CN(c2ccc3[nH]cc(Sc4ccc(-c5cccs5)cc4)c3c2)CC(C)N1 (stereo unspecified) | -0.79% | -1.78% | -1.36%
CN(C)CCCNc1ncnc2c1[nH]c1ccc(Br)cc12 | 1.44% | 2.41% | 1.04%
CCC(C)(C)C1CCc2[nH]c3ccccc3c(=O)c2C1 (stereo unspecified) | 9.6% | 26.9% | 6.59%
CCCCCCn1c(Sc2ccc(C#N)c([N+](=O)[O-])c2)nnc1-c1cccc(Cl)c1 | 3.22% | 9.17% | 0.88%
CCCN1CCN(CCNc2c3ccccc3nc3ccccc23)CC1 | 96.4% | 97.2% | 94.2%
N#Cc1ccc(N/C(=N\c2ccccc2Cl)NC2CCN(Cc3ccccc3)CC2)c(O)c1 | 2.09% | 2.49% | 0.29%
NC1CCCN(Cc2cccc(-c3cccc(-c4nc5ccccc5[nH]4)c3)c2)C1 (stereo unspecified) | 8.27% | 6.48% | 5.75%
CC(C)CCNCc1c(O)ccc2ccccc12 | -2.54% | -0.86% | 3.37%
O=S(=O)(c1ccc(OCc2ccc(Cl)cc2)cc1)c1cc2c(cc1O)CCN(C1CCC1)CC2 | 2.05% | 1.15% | 1.15%
COc1cc(CN=C(S)NN=C(C)c2ccccn2)cc(OC)c1OC | 5.41% | 1.2% | 2.59%
O=C(NCCc1ccccc1)N(Cc1ccccc1-c1ccc(CNC2CCCC2)cc1)C1CCN(Cc2ccccc2)CC1 | 7.74% | 7.15% | 5.58%
CC(CCCCC(=O)Nc1ccc(CC(C)NCCc2cccc(Cl)c2)cc1)NCCc1cccc(Cl)c1 (stereo unspecified) | 0.84% | 2.45% | -1.1%
CCC(C)CNC(=O)CN1CN(c2ccccc2)C2(CCN(C(=O)c3ccc(Br)cc3)CC2)C1=O (stereo unspecified) | 0.35% | -0.13% | 0.82%
CCOc1cc(OCC)c2ccccc2c1CNCCCCCCNCc1c(OCC)cc(OCC)c2ccccc12 | 83.2% | 50.7% | 56.7%
CC(CN(C)C)C(=O)Nc1cccc(-c2cccc(-c3nc4cc(F)ccc4[nH]3)c2)c1 (stereo unspecified) | -2.1% | -1.06% | -3.91%
CCN(CC)CCN(Cc1ccc(-c2ccc(C(F)(F)F)cc2)cc1)C(=O)Cn1c(CCc2cccc(F)c2F)cc(=O)cc1-c1ccccc1 | 1.88% | 3.45% | -1.71%
COc1ccc(OC)c(-c2ccc(O)c(CNCC(C)c3ccccc3)c2)c1 (stereo unspecified) | -0.66% | -0.62% | -1.24%
CCN1CCN(c2cc(C)c3cc(NC(=O)c4ccc(Br)o4)ccc3n2)CC1 | 6.38% | 6.62% | 8.17%
Oc1cccc2c1CC(NCc1ccccc1)CC2 (stereo unspecified) | 1.86% | 1.22% | 2.32%
O=C(CN1CCN(S(=O)(=O)C=Cc2ccccc2)CC1)Nc1cc(C(F)(F)F)ccc1Cl | 9.54% | 7.6% | 8.72%
